Source: PubChem BioAssay
Compounds with a hit are over-represented: about 0.86% of the library has one in this group of screens.
CDC25B-CDK2 inh = human CDC25B-CDK2/CyclinA binding inhibition. P30305+P24941. HTRF CDC25B-CDK2/CyclinA binding, anti-His/anti-Flag; stronger effect = higher value. z-score (test concentration not listed). 94,000 tested, 0.72% active; in the data active means z-score above about 3.2
TAR Tat displ = HIV-1 TAR-Tat binding disruption; z-score (test concentration not listed); 100,000 tested, 0.6% active; HIV-1 TAR RNA, Tat peptide displacement FRET; stronger effect = higher value; AID 1259389; active means z-score of 3 or more in at least 2 runs
* = called active by the depositor; · = no result given.

SMILES	CDC25B-CDK2 inh	TAR Tat displ
Cc1cc2c3c(C)n(C4CCCCC4)c(C)c3c(C)nn2c1	0.79	·
O=C(Nc1ccc(F)cc1F)c1cc2c(s1)-c1ccsc1CC2	·	0.48
Cc1nc2ccccn2c(=O)c1Cc1nnc(SCC(=O)Nc2ccc(Cl)cc2)n1C	-0.52	-0.6
Cn1c(SCC(=O)Nc2ccc(N3CCOCC3)cc2)nnc1-c1cc2ccccc2o1	·	0.93
COc1cc2c3c(c1OC)C1(C=CC(=O)C=C1)CC3N(C)CC2 (centres undefined)	8.27*	-2.96
O=C1CC(c2cccs2)Cc2nc(NCCSc3ccc(Cl)cc3)ncc21 (centres undefined)	21.3*	0.17
O=C1CC(c2ccccc2Cl)C2=C(CC(c3ccccc3Cl)CC2=O)N1 (centres undefined)	3.05	15.1*
COc1ccc(CCn2c(C)c3c(C)nn4cc(C)cc4c3c2C)cc1OC	3.53	15*
CCc1ccc(NS(=O)(=O)c2cc(-c3onc(C)c3C)ccc2C)cc1	·	0.23
O=c1[nH]c2ccc(NCc3ccc4c(c3)OCO4)cc2[nH]1	0.69	-1.88
COc1ccc(Br)cc1C1Nc2ccccc2S(=O)(=O)N1Cc1ccccc1 (centres undefined)	-1.89	·
CN(CCO)CCNc1cc(N2CCOCC2)c2noc3c2c1C(=O)c1ccccc1-3	-1.56	-5.47
COC(=O)c1c(SCC(=O)Nc2ccc(F)c(F)c2)[nH]c2ccc(Cl)cc2c1=O	·	-0.18
COc1cc(C2CC(=O)N3CN(Cc4ccccc4)CSC3=C2C#N)ccc1O (centres undefined)	4.04*	-0.46
O=C(O)c1cc(O)ccc1O	·	3.19
CC1CCN(c2cc(C(=O)O)c3cc(N)ccc3n2)CC1	·	-6.16
Cc1ccc(CNC(=O)NCc2c(-n3cccc3)sc3c2CCCC3)cc1	-1.19	13*
Cc1cc(C)cc(S(=O)(=O)c2cn(C)c3cc(N4CCCC(C)C4)c(F)cc3c2=O)c1 (centres undefined)	·	0.82
CCn1c[n+](CC(O)COc2ccccc2)c2ccccc21 (centres undefined)	-0.35	1.19
N#CC1=C2SCN(c3ccc(Br)cc3)CN2C(=O)CC1c1cccs1 (centres undefined)	0.05	2.69
C=C(C)/C=C1/C=CC(=O)C(C)=C1	·	4.55*
COc1ccc(Nc2ncccc2N)cc1	12.5*	-1.68
CN(C)c1cc(-c2cccc([N+](=O)[O-])c2)oc(=O)c1Cl	-1.32	·
CCCn1c(NC(C)CC)nc2c1c(=O)n(C)c(=O)n2C (centres undefined)	-0.09	·
NC(CO)C(=O)NNCc1ccc(O)c(O)c1O (centres undefined)	-1.46	13.3*
SMILES	CDC25B-CDK2 inh	TAR Tat displ
Cc1ccc(C2CC(=O)N3CN(C4CCCC4)CSC3=C2C#N)cc1 (centres undefined)	0.66	0.26
Nc1ccc(O)c(-c2nc3ccc(N)cc3s2)c1	2.3	35.9*
CCN(CC)C(=O)CSc1nc2nc(C)cc(C)c2c(=O)[nH]1	0.19	·
O=C(CN1Cc2ccccc2C1=O)Nc1ccccc1F	·	-1.93
COc1nc2ccc(C)cc2cc1-c1noc(-c2cccnc2)n1	-13.3	3.63*
CCOc1cccc(-c2nc(=S)c3c([nH]2)Oc2c(cccc2OC)C3)c1O	5.27	22.7*
N#C/C(=C\c1ccc(Cl)cc1)S(=O)(=O)c1ccc(F)cc1	-1.14	·
NC(=O)/C=C/c1cccc(C(F)(F)F)c1	-3.34	·
O=C1C[C@@H](c2ccc(O)c(O)c2)Oc2c1ccc(O[C@@H]1O[C@H](CO)[C@@H](O)[C@H](O)[C@H]1O)c2O	·	17.2*
Nc1cc(S(=O)(=O)O)c(N)c2c1C(=O)c1ccccc1C2=O	-2.42	·
CCC(C(=O)NCC1CCCO1)n1c2ccccc2c2nc(=O)cc(C)n21 (centres undefined)	-0.04	-0.92
O=C1NC(c2cccc(O)c2)c2c1n[nH]c2-c1ccco1 (centres undefined)	2.27	-0.63
CCOc1cc(C2CC(=O)Nc3nc(SC)[nH]c(=O)c32)ccc1O (centres undefined)	-2.48	1.84
Cc1nc(-c2cccs2)c(CC(=O)Nc2ccc(N3CCCC3)cc2)s1	11.6*	-0.42
CCS(=O)(=O)N1CCC2(CC1)OC(=O)C(C)=C2C(=O)Nc1c(C)cc(C)cc1C	·	0.39
Clc1ccc2c(c1)C1CC(c3cccnc3)=NN1C1(CCCCC1)O2 (centres undefined)	-2.5	·
COC(=O)c1ncn2c1C(=O)N(C1CC1)C(C)(C(=O)NC1CCCC1)C2 (centres undefined)	·	0.66
CN(C)c1ccc(Nc2cc(N3CCOCC3)c3noc4c3c2C(=O)c2ccccc2-4)cc1	-0.37	-4.36
Cn1c(=O)n(Cc2ccccc2F)c(=O)c2c1nc1n2CCN1Cc1ccco1	·	4.65*
O=C(O)C1Cc2c([nH]c3ccccc23)C(c2ccccc2)N1 (centres undefined)	0.74	·
Cc1c(C(=O)O)c(O)cc2c1C(=O)c1c(O)c([C@H]3O[C@H](CO)[C@@H](O)[C@H](O)[C@H]3O)c(O)c(O)c1C2=O	·	8.54*
Cc1cc(C)cc(NC(=O)CSc2nnc(C)n3c2cc2occc23)c1	·	1.36
Cc1cc(C)c(Cn2cccc2C2=NC(C)CO2)c(C)c1 (centres undefined)	·	1.23
Cc1cc(C)n2c(SCc3nnnn3-c3ccccc3)nnc2n1	-0.56	·
COC(=O)c1c(SCC(=O)Nc2ccc(F)cc2)[nH]c2ccc(Cl)cc2c1=O	·	16.1*
SMILES	CDC25B-CDK2 inh	TAR Tat displ
Cc1cccc(Cn2c(-c3cccs3)noc2=O)c1	0.86	-0.06
CCCCNC(=O)C1=CC(c2cccs2)=NS(=O)(=O)N1C	-1.93	2.35
COc1ccc(/C=C/c2cc(O)cc(O[C@@H]3O[C@H](CO)[C@@H](O)[C@H](O)[C@H]3O)c2)cc1O	·	0.87
Cc1cc(C)n2ncc(-c3ccc(Cl)cc3)c2n1	-0.07	-0.55
COc1ccc([C@@H]2CC(=O)c3c(O)cc(O)cc3O2)cc1O	·	2.94
C(=C\c1ccc2c(c1)OCO2)/C1=NN(c2ccccc2)C(c2ccc3c(c2)OCO3)C1 (centres undefined)	15.6*	0.32
CCOC(=O)c1c(C)oc2c1c1c(c3ccccc32)OCN(CC2CCCO2)C1 (centres undefined)	16.7*	-5.38
O=S(=O)(Nc1cccc(-c2nc(-c3ccccc3)co2)c1)c1ccc(Cl)cc1	·	1.35
O=C(O)c1ccc2nc(-c3ccccc3)c(-c3ccccc3)nc2c1	1.33	1.38
CSc1cccc(NC2=NS(=O)(=O)C(c3ccc(C(C)C)cc3)=C2C)c1	0.95	-0.88
C=CCn1c(SCc2ccc(Cl)cc2)nc2cc(C(=O)NCC3CCCO3)ccc2c1=O (centres undefined)	-2.47	·
CCOc1ccc(C2CC(=O)N3CN(c4ccc(CCO)cc4)CSC3=C2C#N)cc1 (centres undefined)	7.2*	-1.59
COc1ccc2cc3cc(C(=O)O)sc3nc2c1	0.24	0.87
COc1ccccc1/C=C/c1nn2c(Cc3ccccc3)nnc2s1	0.3	2.51
O=C(NCCc1ccncc1)Nc1c[nH]c2ccc(F)cc2c1=O	-0.84	-0.16
O=C1CC(c2ccco2)CC2=C1C(c1ccccc1)C1=C(N2)c2ccccc2C1=O (centres undefined)	12.3*	0.01
C=CCn1c(=O)oc2ccc(C(=O)OCC)cc21	·	1.66
CCOC(=O)Cn1cnc2nn(-c3ccccc3)cc2c1=O	3.59	5.14*
